# Assay outcomes (PubChem BioAssay)
# CYP2C9 inh: blockers of cytochrome P450 2C9 activity – biochemical, luminescence, ADME assay, primary screen; P11712; CYP2C9 Supersomes, luciferin-H conversion; inhibition, % at 5 µM; hit rate 20% among 96,000;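 active = blocking of liver enzyme CYP2C9 beyond about 50% at 5 µM, limit read from the data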
# Target sequence (P11712 whole entry, looked up): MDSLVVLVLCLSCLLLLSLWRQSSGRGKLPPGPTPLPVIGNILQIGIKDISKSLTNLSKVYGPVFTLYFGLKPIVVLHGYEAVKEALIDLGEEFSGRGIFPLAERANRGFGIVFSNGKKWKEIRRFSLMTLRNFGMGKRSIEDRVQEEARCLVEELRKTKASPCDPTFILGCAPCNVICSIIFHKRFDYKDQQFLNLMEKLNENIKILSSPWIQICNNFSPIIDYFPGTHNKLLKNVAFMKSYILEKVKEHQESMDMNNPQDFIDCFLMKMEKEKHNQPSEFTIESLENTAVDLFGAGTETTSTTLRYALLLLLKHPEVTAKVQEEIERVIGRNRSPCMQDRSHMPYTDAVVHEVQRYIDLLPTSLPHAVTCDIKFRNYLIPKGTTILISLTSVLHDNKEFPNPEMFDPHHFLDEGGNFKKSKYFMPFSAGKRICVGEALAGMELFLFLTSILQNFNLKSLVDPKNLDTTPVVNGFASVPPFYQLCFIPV
# CYP2C19 act: human CYP2C19 activators, primary screen, biochemical, luminescence | Cytochrome P450 2C19 (Homo sapiens), P33261 | recombinant CYP2C19, luciferin-H EGE luminescence; stronger effect = higher value; 0 = fully inhibited enzyme, 1 = untreated enzyme | activation factor at 5 µM | 96,000 tested, under 10 active | AID 1025, 2008;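 active = activation factor of at least 2 at 5 µM in the primary screen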;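 note: 0 = wells with 2.5 mM tranylcypromine and 1 = vehicle-only wells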
# Cav32 inh: Cav3.2 calcium influx blockers – cell-based, Fluo-4 calcium fluorescence, FDSS, MLSMR library, primary screen | Voltage-dependent T-type calcium channel subunit alpha-1H (Homo sapiens), O95180 | Cav3.2-expressing cells; stronger effect = lower value | B-score at 10 µM | hit rate 4% among 100,000;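 active = single-dose well whose peak fluorescence ratio is a statistical outlier from its plate by either plate-standardised score or position-corrected B-score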
# CYP2C19 inhib: blockers of cytochrome P450 2C19 activity – biochemical, luminescence, ADME assay, primary screen. P33261. CYP2C19 Supersomes, luciferin-H EGE luminescence, 30 min. inhibition, % at 5 µM. hit rate 21% among 96,000. AID 778, 2007;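 active = CYP2C19 inhibition above a set limit at 5 µM in the primary screen, cut at about 50% in these data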;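 note: plate controls were negative control wells for no effect and 2.5 mM tranylcypromine positive control for full effect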
# CYP2C9 act: human CYP2C9 activators, primary screen, biochemical, luminescence; Cytochrome P450 2C9 (Homo sapiens), P11712; recombinant CYP2C9, luciferin-H conversion; stronger effect = higher value; factor 1 = untreated enzyme, 0 = blocked; activation factor at 5 µM; hit rate 1.4% among 96,000; AID 1024, 2008;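 active = activation factor of 2 or more for CYP2C9 at a 5 µM dose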;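 note: 0 = sulfaphenazole-blocked wells and 1 = vehicle-only wells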
# Active calls of the source: *; · = not tested or not shown. Rows were chosen to be rich in hits. Some 27% of all compounds tested hit in one or more screens of this group.
SMILES,CYP2C9 inh,CYP2C19 act,Cav32 inh,CYP2C19 inhib,CYP2C9 act
Cc1ccc(CNC(=O)C2C3C=CC(C3)C2C(=O)O)cc1 (stereo unspecified),13,0.5,0.079,53*,0.9
O=C1NC(c2ccccc2)(C(F)(F)F)SC2=CCCCCN12 (stereo unspecified),·,·,-0.13,·,·
CCCCN1C(=O)/C(=C2\SC(N3CCCCC3)=NC2=O)c2ccccc21,90*,0.5,-2.2,53*,0.1
CC(C)CC(CO)N1CCN(C(=O)c2cccc(Cl)c2)CCC1=O (stereo unspecified),·,·,-0.13,·,·
CCOc1cc(S(=O)(=O)N(CC)CC)c(OCC)cc1-n1cnnn1,30,0.9,-1.8,11,0.7
COC(=O)c1ccc(N2CCOCC2)c(NC(=O)Nc2cccc(OC)c2)c1,71*,0.8,·,24,0.3
C=C1CCN([C@@H](CC(C)C)C(=O)NCc2ccccc2)S(=O)(=O)c2ccccc21,·,·,-1.3,·,·
CC(O)CNc1nc2c(c(=O)n(C)c(=O)n2C)n1C/C=C/c1ccccc1 (stereo unspecified),15,0.5,-0.055,50,0.9
CCC(=O)N1c2ccc(S(=O)(=O)CCC(=O)NCc3ccc4c(c3)OCO4)cc2CC1C (stereo unspecified),42,0.8,-0.41,23,0.6
c1ccc(-c2nnc(-c3ccncc3)o2)cc1,-7,0.2,-0.15,76*,1.1
COc1ccc(-c2cc3ccccc3n2CC(O)Cn2nc(C)cc2C)cc1 (stereo unspecified),100*,0,-6.4*,99*,0
O=S(=O)(NCCSc1ccccc1)c1cccs1,46,0.2,-1.8,80*,0.5
CC(C)Nc1nc(-c2ccccc2)nc(-n2ccnc2)n1,18,0.8,-0.51,24,0.8
COc1cccc2c1C(=O)O/C2=C/c1ccc2c(c1)OCO2,55*,0.4,-0.33,62*,0.5
COc1ccc(NC(=O)C2Cc3ccccc3C(=O)O2)cc1 (stereo unspecified),·,·,0.21,·,·
O=C1NC2NC(=O)N(C(Cc3ccccc3)C(=O)O)C2N1 (stereo unspecified),-17,0.7,0.58,30,1.2
CCCCS(=O)CC(O)COc1ccc(C(C)(C)C)cc1 (stereo unspecified),8,0.4,-0.51,58*,0.9
CCOC(=O)c1nnn(-c2nonc2N)c1COc1c(C=O)cccc1OC,71*,0.9,1.1,14,0.3
C=CCN(C(=O)CCC(=O)O)C1CC(=O)N(c2ccc(OCCC)cc2)C1=O (stereo unspecified),5,0.9,-0.72,9,0.9
CCOC(=O)CSC1=C(C#N)C(c2ccco2)C(C(=O)Nc2cccc(C(F)(F)F)c2)=C(C)N1 (stereo unspecified),82*,0.2,-2.3,78*,0.2
CCOC(=O)C(NC=O)(NC(C)(C)C)C(=O)OCC,-3,1,-0.15,-1,1
O=C(NCCO)c1cccc(Nc2nc(-c3ccccc3)c3cc(Cl)ccc3n2)c1,-4,0.8,1.3,16,1
Fc1cccc(Cl)c1CSc1nnc(CN2CCOCC2)n1-c1ccccc1,11,0.7,-1.2,25,0.9
O=C(NCCc1ccc(Cl)cc1)C1CCN(S(=O)(=O)c2ccc(-n3cnnn3)cc2)CC1,4,1,0.79,0,1
COc1cccc(NC(=O)N2CCCC(C(=O)NCc3ccc(F)cc3)C2)c1 (stereo unspecified),·,·,0.78,·,·
SMILES,CYP2C9 inh,CYP2C19 act,Cav32 inh,CYP2C19 inhib,CYP2C9 act
Cc1ccc(C(=O)N2CCC(C(N)=O)CC2)cc1C,-34,1,-2.3,-1,1.3
CCOC(=O)Cn1c(=O)n(C2CCCC2)c(=O)c2ccccc21,77*,0.1,·,91*,0.2
COc1ccccc1NC(=O)CN(Cc1ccco1)C(=O)c1ccc(-n2nc(C)cc2C)cc1,94*,0.9,-0.025,11,0.1
N#CCCN1CCN(C(=S)c2ccc(-c3cccc(Cl)c3)o2)CC1,32,0.1,-1.2,93*,0.7
CCn1c(SCC(=O)N2CCOCC2)nc2oc3c(Cl)cc(Cl)cc3c(=O)c2c1=O,38,0.9,0.78,11,0.6
COc1ccc2c(=O)c(-c3cnn(-c4ccccc4)c3)c(C)oc2c1,29,0.8,-1.9,24,0.7
O=C1CC(N(O)c2ccccc2)C(=O)N1c1cc(Cl)cc(Cl)c1 (stereo unspecified),-51,0.8,-1.9,23,1.5
COc1ccc(OC)c(N(CC(=O)NC2CC2)S(=O)(=O)c2ccc(C)cc2)c1,80*,0.2,0.73,84*,0.2
Cc1nn(C(C)C(=O)Nc2sc3c(c2C#N)CCCC3)c(C)c1[N+](=O)[O-] (stereo unspecified),61*,0.8,-3.3*,21,0.4
CCNC(=S)NNC(=O)c1cc(CC(C)C)nc2ccccc12,64*,0.9,0.1,10,0.4
S=C(Nc1ccccn1)c1ccccn1,51*,0.3,·,66*,0.5
O=C(NCC(c1cccnc1)N1CCN(c2ccc(F)cc2)CC1)C1CCCCC1 (stereo unspecified),22,0.6,0.93,36,0.8
COc1ccc(-c2cc(NCc3ccccn3)n3ncnc3n2)cc1,8,0.9,·,8,0.9
Cc1ccc(C(=O)NNC(=O)C2CCCN(c3ncccn3)C2)cc1 (stereo unspecified),9,0.7,0.83,28,0.9
Cc1cccc2cc(/C=C3\N=C(c4ccccc4)OC3=O)c(N3CCOCC3)nc12,7,0.9,-6*,12,0.9
CN(C)S(=O)(=O)c1ccc2oc(SCC(=O)NCC(F)(F)F)nc2c1,11,0.9,0.058,15,0.9
COC(=O)c1cc(OC)c(OC)cc1NC(=O)CSc1nnnn1Cc1ccccc1,82*,0.3,-1.8,75*,0.2
Cc1ccc(-n2nc(C(=O)N3CCOCC3)cc2-c2ccc(Cl)cc2)cc1,71*,0.8,-1.8,22,0.3
CC(C)(C)C1CCc2onc(C(=O)N3CCOCC3)c2C1 (stereo unspecified),-22,0.8,0.085,16,1.2
CN(C)S(=O)(=O)Oc1ccsc1C(=O)Nc1cccc(Cl)c1Cl,72*,0.2,-2,84*,0.3
CC(C)CCNC(=O)C(c1ccncc1)N(Cc1cccs1)C(=O)Cn1nnc(-c2ccc(F)cc2)n1 (stereo unspecified),·,·,-7.4*,·,·
O=C1C=CCC(/C=C/c2ccccc2)O1 (stereo unspecified),·,·,1,·,·
Cc1ccc2[nH]c(=O)c(C(c3nnnn3Cc3ccccc3)N3CCc4ccccc43)cc2c1 (stereo unspecified),11,0.8,-2.5,17,0.9
Cc1ccc(CSCCNC(=O)c2ccc(N(C)S(=O)(=O)c3ccccc3)cc2)cc1,86*,0.9,-5.6*,8,0.1
CC(=O)Nc1sc(C)c(C)c1CN1CCN(S(=O)(=O)c2ccccc2)CC1,6,0.9,-0.82,9,0.9
